Test results from PubChem BioAssay AID489042 (NMMLSC, 2010).
Where “and” joins values, the source holds several entries; their conditions need not be identical. Equal values may be shown once. Some structures have more than one record in an assay (separate samples or runs), and their calls can disagree. Calls of active or inactive are those of the source. Cut-off read from the data, not from the text of the source: active = inhibition score above about 11; inactive = the rest.

Assay: S. cerevisiae short- and long-term growth effects – BY4741, OD595, 24 h, dose response (AID 489042)
Settings: stronger effect = higher value

Row | Compound | inhibition score
1 | CC(C)CSc1nnc2c3ccccc3n(C)c2n1 | 0 (inactive)
2 | Cc1cccc2nc3ccccc3nc12 | 10 (inactive)
3 | CC(C)(C)n1nc(-c2ccc(F)cc2)c2c(N)ncnc21 | 21 (active)
4 | COc1ccc2nc3ccccc3nc2c1NC(=O)c1ccccc1Cl | 0 (inactive)
5 | C=CCOn1c(=O)c(-c2cccs2)[n+]([O-])c2ccccc21 | 0 (inactive)
6 | CCCCCNC(=O)C(=O)C1C(=O)Nc2ccccc21 (centres undefined) | 10 (inactive)
7 | COc1ccc2nc3ccccc3nc2c1N | 10 (inactive)
8 | CCN(CC)C(=O)CSc1nnc(-c2cccc(OC)c2)o1 | 0 (inactive)
9 | COc1ccc2cc(C3CC(c4ccco4)=NN3S(=O)(=O)c3ccccc3)c(Cl)nc2c1 (centres undefined) | 0 (inactive)
10 | c1ccc2nc3ccccc3nc2c1 | 21 (active)
11 | COc1cccc2nc3cc(C)c(C)cc3nc12 | 10 (inactive)
12 | CN(C)CCNc1ncnc2c1cnn2-c1ccc(Cl)cc1 | 0 (inactive)
13 | COc1ccc2nc3ccccc3[n+]([O-])c2c1 | 0 (inactive)
14 | CCN(CC)C(=O)c1ccc2nc3ccccc3nc2c1 | 0 (inactive)
15 | Cc1cc(C)cc(NC(=O)CN2CCN(c3ccccn3)CC2)c1 | 0 (inactive)
16 | c1ccc2[nH]c3cc4ncnc4cc3nc2c1 | 0 (inactive)
17 | O=C(O)c1cnc2ccccc2n1 | 0 (inactive)
18 | Cc1cc2nc3ccc(N(C)C)cc3nc2cc1N | 0 (inactive)
19 | O=C(c1cccc2nc3ccccc3nc12)N1CCOCC1 | 0 (inactive)
20 | N#CC(c1nc2ccccc2nc1N1CCCC1)S(=O)(=O)c1ccccc1 (centres undefined) | 0 (inactive)
21 | O=C(CN1CCN(c2ccccn2)CC1)Nc1ccccc1F | 0 (inactive)
22 | CC(C)OC(=O)CSc1nnc(-c2ccc(Cl)cc2Cl)o1 | 0 (inactive)
23 | CCc1nc(NC(C)(C)C)c2cnn(-c3ccccc3)c2n1 | 0 (inactive)
24 | O=C(OCc1c(F)cccc1Cl)c1cnc2ccccc2n1 | 0 (inactive)
25 | COc1ccc2nc3ccccc3nc2c1 | 10 (inactive) and 21 (active)
26 | CC(=O)[C@@]1(O)CCC2C3CC[C@H]4C[C@@H](O)CC[C@]4(C)C3CC[C@@]21C (some centres undefined) | 0 (inactive)
27 | C=CCSc1nnc(-c2ccc([N+](=O)[O-])cc2)o1 | 10 (inactive)
28 | CNC(=O)c1cccc2nc3ccccc3nc12 | 21 (active)
29 | O=C(/C=C/c1ccccc1)NC(=S)NNC(=O)Cc1cccs1 | 21 (active)
